The text below walks through data of PubChem BioAssay AID2242 (National Center for Advancing Translational Sciences (NCATS), 2010).

Hit rate of the full screen: of about 200,000 compounds, about 720 (0.36%) were called active. About 8% were inconclusive and are not listed. The call rests on the fitted dose curve; in most records, active means well fitted activation curve with a large enough effect; inconclusive means small, poorly fitted or top-dose-only effect, or effect the other way, or another doubt; inactive means flat fitted curve, though single readings scatter. The list shows a part of the results.
Potency means the concentration at half of the fitted maximal effect.

The target of this test is Lysosomal alpha-glucosidase (Homo sapiens) (UniProt P10253). The test can be described thus: qHTS Assay for Activators of Human alpha-Glucosidase as a Potential Chaperone Treatment of Pompe Disease. Further: nearly all actives have a fitted effect of over 80% in size. Conditions: purified enzyme, 4-MU-alpha-glucoside fluorescence, 20 min; series mostly up to 76.9 µM. The essentials: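 Compounds titrated up to 77 uM against 4 nM enzyme and 400 uM methylumbelliferyl substrate at room temperature, 20 min, pH 5.0. Basic stop, then 4-methylumbelliferone fluorescence (365/440 nm) normalized to no-enzyme and enzyme controls; Hill-equation AC50.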
For orientation: Quantitative high-throughput screening tests each substance at several concentrations.
For `CC1CCN(c2oc(-c3cccc4ccccc34)nc2C#N)CC1`, the Potency was 25.1 µM (active).
In the case of `CCN1CCCC1CNC(=O)c1ccc2c(=O)n(CCOC)c(=O)[nH]c2c1` (stereo not given), the Potency was 31.6 µM (active).
As to `Fc1ccc(-n2c(-c3cccs3)nc3nc4ccccc4nc32)cc1`, the Potency was 3.55 µM (active).
On to `COc1ccc2cc3cc(C(=O)NCCN4CCN(Cc5ccccc5)CC4)oc3nc2c1`, for which the Potency was 28.2 µM (active).
Regarding `CCOC(=O)C1CCN(C(=O)c2cc3c(=O)n4ccccc4nc3n2C)CC1`, the Potency was 39.8 µM (active).
Regarding `CCc1c(C)c2cc(Cl)c(O)c(CN(C)C)c2oc1=O`, the Potency was 31.6 µM (active).
Regarding `O=c1oc2c(CN3CCCCC3)c(O)ccc2c2c1CCCCC2`, the Potency was 35.5 µM (active).
With `O=S(=O)(c1ccc(N2CCC(c3ccc(Cl)cc3)=N2)cc1)N(CCO)CCO`, the Potency was 35.5 µM (active).
For `CC1=C(C(=O)Nc2ccccn2)C(c2cn(C)nc2C)C2=C(CCCC2=O)N1` (stereo not given), the Potency was 28.2 µM (active).
As to `CCOC(=O)CCc1c(C)c(C#N)c2[nH]c3ccccc3n2c1=O`, the Potency was 31.6 µM (active).
As for `N#Cc1c(C(F)(F)F)cc(-c2ccc(Cl)cc2)[nH]c1=O`, the Potency is 39.8 µM (active).
`O=c1oc2ccccc2cc1-c1nc2ccccc2o1`: the Potency was 31.6 µM (active).
As for `CC(C)Nc1oc(-c2cccc3ccccc23)nc1C#N`, the figure is 35.5 µM (active).
As for `COC(=O)C1=CN(Cc2cccs2)C=C(C(=O)OC)C1c1cccc(OC)c1OC`, the figure is 25.1 µM (active); as for `CCC(=O)c1ccc(/C=C/c2nc3ccccc3n2C)o1`, 35.5 µM (active).
As to `C=CCNc1oc(/C=C/c2ccccc2)nc1C#N`, the Potency was 35.5 µM (active).
In the case of `CCCCN1C=C(C(=O)OC)C(c2ccccc2Cl)C(C(=O)OC)=C1`, the Potency was 22.4 µM (active).
On to `CCOc1ccc(CN2CCN(Cc3[nH]c4ccc(OC)cc4c3C)CC2CCO)cc1` (stereo not given), for which the Potency result is “inactive”.
For `CC(C)n1c(=NC(=O)c2ccco2)c(C#N)cc2c(=O)n3ccccc3cc21`, the Potency was 31.6 µM (active).
Turning to `Fc1ccc(C2=NN(c3ccccc3)C(c3ccco3)C2)cc1` (stereo not given), the Potency was 35.5 µM (active).
As for `CCCc1cc(=O)n2c([nH]c3ccccc32)c1C#N`, the Potency was 39.8 µM (active).
Under `Cc1cccc(-c2cc3nc(-c4ccccc4)cc(N4CCC5(CC4)OCCO5)n3n2)c1` stands 35.5 µM (active).
Consider `Cc1cc(C)c2c(n1)nn1c(NCCOCCO)cc(C)nc21`, for which the Potency is 35.5 µM (active).
`CC(=O)Oc1ccc2c(C)cc(=O)[nH]c2c1`: the Potency was 20 µM (active).
Under `Cc1cc(=O)n2ccccc2c1C#N` stands 35.5 µM (active); under `CSc1nnc(-c2cc3c(s2)-c2ccccc2CC3)o1`, 35.5 µM (active); under `CSc1nc2n(n1)C(c1ccccn1)C1=C(CC(C)(C)CC1=O)N2` (stereo not given), 35.5 µM (active).
As to `CC1=CN2C(=NC(=O)CC2(C)C(=O)N(CC(=O)NC2CCCC2)c2ccccc2C)C=C1` (stereo not given), the Potency is 35.5 µM (active).
Regarding `Cc1ccc(-c2cn3cccnc3n2)cc1NC(=O)c1ccc(Br)o1`, the Potency is 35.5 µM (active).
As for `COC(=O)C1=CN(C2CC2)C=C(C(=O)OC)C1c1ccc(C(=O)OC)cc1`, the Potency is 35.5 µM (active).
As for `COC(=O)C1=CN(Cc2cccs2)C=C(C(=O)OC)C1c1cccc(Cl)c1`, the figure is 35.5 µM (active).
For `CCn1cc(C2C(C(=O)Nc3ccc(Br)cn3)=C(C)NC3=C2C(=O)CCC3)c(C)n1` (stereo not given), the Potency was 31.6 µM (active).
Consider `C=CCn1c(N)c(C(=O)OCC(C)C)c2nc3ccccc3nc21`, for which the Potency was 35.5 µM (active).
Under `COc1cccc(-c2ccc(C#N)c(=O)[nH]2)c1` stands 39.8 µM (active); under `Cc1ccc(S(=O)(=O)Nc2ccc(-c3nc4ccc(C)cc4s3)cc2)cc1`, 35.5 µM (active).
With `CCC(=O)N1N=C(c2ccc(NS(=O)(=O)CC)cc2)CC1c1ccc(C)cc1` (stereo not given), the Potency is 35.5 µM (active).
Regarding `CC(=O)Nc1ccc(C2=NN(c3ccccc3)C(c3cccs3)C2)cc1` (stereo not given), the Potency was 28.2 µM (active).
Take `Cc1c(CCC(=O)O)c(=O)n2c([nH]c3ccccc32)c1C#N`: the Potency is 35.5 µM (active).
Consider `Nc1c(Cl)cc(Cl)cc1C(=O)OCC(=O)NC1CC1`, for which the Potency is 35.5 µM (active).
Consider `CC(C)(C)c1cc(C(F)(F)F)c(C#N)c(=O)[nH]1`, for which the Potency is 35.5 µM (active).
As to `CCCc1cc(NCc2ccccn2)n2c(nc3ccccc32)c1C#N`, the Potency was 35.5 µM (active).
`CCOC(=O)c1cc2c(s1)-c1c(C)cccc1OC2`: the Potency is 35.5 µM (active).
On to `COCCCn1c(CCC(=O)O)ccc1-c1ccc(F)cc1`, for which the Potency is 22.4 µM (active).
Turning to `Cc1ccc2c(c1)Cc1nc3ccccc3nc1-2`, the Potency was 35.5 µM (active).
As for `CCCCc1cc(=O)oc2cc(O)ccc12`, the Potency was 35.5 µM (active).
With `O=c1oc2c(CN3CCCCC3)c(O)ccc2c2c1CCCC2`, the Potency is 35.5 µM (active).
In the case of `CC(=O)Oc1ccc2cc(-c3nc4ccccc4n3C)c(=O)oc2c1`, the Potency is 35.5 µM (active).
Regarding `CC(NC(=O)CCSc1nc(-c2ccc3c(c2)OCO3)cc(C(F)(F)F)n1)c1ccccc1` (stereo not given), the Potency was 35.5 µM (active).
With `CCOP(=O)(OCC)c1nc(-c2cccc3ccccc23)oc1NCc1ccc(OC)cc1`, the Potency is 35.5 µM (active).
For `COc1ccccc1N=c1oc2cc(O)ccc2cc1C(N)=O`, the Potency is 28.2 µM (active).
Take `CCN(CC)C(=O)c1cc2c(=O)n3ccccc3nc2s1`: the Potency was 31.6 µM (active).
For `O=C(O)CCn1cc(C2CC(c3ccccc3)=NN2c2ccccc2)c(-c2ccccc2)n1` (stereo not given), the Potency was 31.6 µM (active).
In the case of `CCC(N=c1cc(-c2ccc(OC)cc2)oc2ccc(C)cc12)C(=O)O` (stereo not given), the Potency was 31.6 µM (active).
Consider `O=C(c1ccco1)N1CCN(C/C=C/c2ccccc2)CC1`, for which the Potency was 17.8 µM (active).
For `COCCCn1c(=N)c(C(=O)NCC2CCCO2)cc2c(=O)n3cccc(C)c3nc21` (stereo not given), the Potency is 35.5 µM (active).
With `CCOC(=O)c1cnc2sc3c(n2c1=O)CCCC3`, the Potency is 39.8 µM (active).
`CCSc1nnc(-c2cc3c(s2)-c2ccccc2CC3)o1`: the Potency is 31.6 µM (active).
For the compound `CCOC(=O)c1cnc2cc3c(cn2c1=O)CCCC3`, the Potency is 28.2 µM (active).
Consider `CCc1cc(=O)oc2c(CN3CCN(C)CC3)c(O)c(Cl)cc12`, for which the Potency was 31.6 µM (active).
As to `COCCN1C=C(C(=O)OC)C(c2ccccc2C(F)(F)F)C(C(=O)OC)=C1`, the Potency was 35.5 µM (active).
Turning to `CCC(=O)Oc1ccc2c(C)c(Cl)c(=O)oc2c1`, the Potency was 35.5 µM (active).
As for `CCN(CC)Cc1c(O)c(Cl)cc2c(C)c(C)c(=O)oc12`, the figure is 35.5 µM (active).
Regarding `COCCOC(=O)C1=C(C)NC2=C(C(=O)CC(C)(C)C2)C1c1cccnc1` (stereo not given), the Potency is 35.5 µM (active).
On to `COC(=O)C1=CNC=C(C(=O)OC)C1c1ccc(Cl)cc1`, for which the Potency is 35.5 µM (active).
Under `O=C(O)c1cc(-c2ccc(Cl)s2)nc2ccccc12` stands 35.5 µM (active).
